Results taken from PubChem BioAssay (Tox21).
Results filed as inconclusive are left out. Active and inactive are the calls of the source. Calls come from the whole dose curve; as a rule, active = well fitted cell-killing curve with a large enough effect in the repeat runs; inconclusive = weak or mixed curves, or effect the other way; inactive = flat fitted curve, though single readings scatter.

Assay: qHTS assay to identify small molecule antagonists of the retinoid acid receptor (RAR) signaling pathway - cell viability counter screen (AID 1159551); note: nearly all actives have a fitted effect of over 35% in size
Conditions: C3RL4 cells viability, ATP luminescence (CellTiter-Glo), 6 h; series mostly up to 92.4 µM
Excerpt: U.S. Tox21 Program National Center for Advancing Translational Sciences [NCATS] NIH Chemical Genomics Center [NCGC] U.S. Environmental Protection Agency [EPA] National Institutes of Environmental Health Sciences [NIEHS] National Toxicology Program [NTP] U.S. Food and Drug Administration [FDA] Tox21 Assay Overview: All-trans Retinoic acid (atRA) is the potent natural metabolite of retinol and plays an important role in normal embryonic development and maintenance of cellular phenotype in adult animals. atRA is the activating ligand for the retinoic acid receptors (RARs) which form heterodimers with retinoid X receptors (RXRs) on the retinoic acid response element (RARE). Through activation of the RAR/RXRs nuclear receptors, atRA regulates the transcription of a large number of protein-coding genes and regulatory RNAs. Intracellular levels of atRA are controlled by the retinol signaling pathway (RSP) that regulates the biosynthesis and catabolism of atRA to maintain physiological levels. Chemicals that interfere with the RSP can cause abnormal intracellular levels of atRA and therefore are potential developmental toxicants. To assess compounds for the potential adverse effect on embryonic development through interfering with retinol signaling, a cell-based RARE luciferase reporter gene assay was used. C3RL4 cell line (OARSA/CFSAN/FDA, Laurel, MD) was used to screen Tox21 10K compound library for identifying inhibitors of the RSP. Also cytotoxicity was assessed by determining the viability of cells based on the quantitation of ATP.
Tox21 Assay Protocol Summary: C3RL4 cells were seeded at 1,000/well in 4 uL of assay medium into white solid 1,536-well tissue culture plates (Greiner Bio-One North America Inc. Monroe, NC) using a Multidrop Combi (Thermo Scientific, Waltham, MA) dispenser. After incubation at 37 C and 5% CO2 for an overnight, 23 nL of compounds dissolved in DMSO, positive control or DMSO only were transferred by a Pintool station (Kalypsys, San Diego, CA). One ul of 1 uM (final concentration) of Retinol was added right after the compound addition by using a Flying Reagent Dispenser (FRD) (Aurora Discovery, San Diego, CA). After 6 hr incubation at 37 C and 5% CO2, 5 uL of CellTiter-Glo reagent (Promega Corporation, Madison, WI) was added to each assay plate using an FRD. Luminescence was quantified on a ViewLux plate reader (PerkinElmer, Waltham, MA) after 30 min incubation at room temperature.
% is set by controls: 0 for no effect and ±100 for the full control effect.

| SMILES | outcome | activity change, negative = cytotoxicity |
| --- | --- | --- |
| OCCCCC(O)CO (stereo not given) | inactive | – |
| O=C(CS(=O)Cc1ccco1)NC/C=C\COc1cc(CN2CCCCC2)ccn1 (stereo not given) | inactive | – |
| CCCCCCCC/C=C\CCCCCCCC(=O)OCCCC | – | -0.376% [at 19 µM] (inactive) |
| CC(=O)/C=C/C1C(C)=CCC(C)C1(C)C (stereo not given) | inactive | – |
| Cc1c(I)c(=O)n(-c2ccccc2)n1C | inactive | – |
| CC(=C(CCOC(=O)C(C)C)SSC(CCOC(=O)C(C)C)=C(C)N(C=O)Cc1cnc(C)nc1N)N(C=O)Cc1cnc(C)nc1N | inactive | – |
| NCCN1CCOCC1 | inactive | – |
| CC(=O)N[C@@H](CCC(=O)O)C(=O)O | inactive | – |
| CC(C)CCCC(C)(C)O | inactive | – |
| Cc1cc(Cl)c(C)cc1Cl | inactive | – |
| CC(C)N(c1ccccc1)C(C)C | inactive | – |
| O=C1c2ccccc2C(=O)c2cc(S(=O)(=O)O)ccc21 | inactive | – |
| ClCCCl | inactive | – |
| BrCc1cccc(Oc2ccccc2)c1 | inactive | – |
| C=Cc1ccccn1 | inactive | – |
| N[C@@H](CCC(=O)N[C@@H](CS)C(=O)NCC(=O)O)C(=O)O | – | 0.178% [at 19 µM] (inactive) |
| N[C@@H](COP(=O)(O)O)C(=O)O | – | -0.284% [at 19 µM] (inactive) |
| Brc1ccc(-c2ccccc2)cc1 | inactive | – |
| C=C(C)C1CCC(C)(O)CC1 (stereo not given) | inactive | – |
| BrCCCCCBr | inactive | – |

| SMILES | outcome | activity change, negative = cytotoxicity |
| --- | --- | --- |
| Cc1ccc(S(=O)(=O)O)c(C)c1 | inactive | – |
| O=C(O)Cc1cn(-c2ccccc2)nc1-c1ccc(Cl)cc1 | inactive | – |
| COc1ccc(C2CNC(=O)C2)cc1OC1CCCC1 (stereo not given) | inactive | – |
| Cc1ccccc1C(=O)Nc1ccc(C(=O)N2CCCC(N(C)C)c3ccccc32)cc1 (stereo not given) | inactive | – |
| C=CCCCCCCCCCCCC | inactive | – |
| Nc1ccc2cc(S(=O)(=O)O)cc(O)c2c1 | inactive | – |
| CNS(=O)(=O)CCc1ccc2[nH]cc(C3CCN(C)CC3)c2c1 | inactive | – |
| NNc1nnc(NN)c2ccccc12 | inactive | – |
| O=C(O)Cc1ccc(Cl)cc1Cl | inactive | – |
| c1ccc2c(c1)ccc1c3ccccc3ccc21 | inactive | – |
| CC(=O)NCc1c(I)c(NC(C)=O)c(I)c(C(=O)O)c1I | inactive | – |
| CCOCCOC(=O)/C=C/c1ccc(OC)cc1 | inactive | – |
| Cc1cccc(OCC(O)CNC(C)(C)C)c1C (stereo not given) | inactive | – |
| CCNC(=O)C1CC(C)CCC1C(C)C (stereo not given) | inactive | – |
| COc1ccc2c(c1)C(=O)N(CCc1ccc(S(=O)(=O)NC(=O)NC3CCCCC3)cc1)C(=O)C2(C)C | inactive | – |
| COCCOCCOCCOCCO | inactive | – |
| CC1(CO)CN(c2ccccc2)NC1=O (stereo not given) | inactive | – |
| C[C@@H](Oc1ccc(CNC(=O)c2cccnc2Oc2ccc3c(c2)OCO3)c(F)c1)C(=O)O | inactive | – |
| CCOC(=O)c1ncn2c1CN(C)C(=O)c1cc(F)ccc1-2 | inactive | – |
| CC(S)C(=O)NCC(=O)O (stereo not given) | inactive | – |
